One assay relates to AAK1. Details: species or system human, MV4-11 + K-562 + COLO205 + SK-N-BE2 + OVCAR-8. To be noted: read-out: apparent Kd, n = 1.
The test system of a further assay is PKN1. Details: species or system human, MV4-11 + K-562 + COLO205 + SK-N-BE2 + OVCAR-8. To be noted: read-out: apparent Kd; compound concentrations:100 nM and 1000 nM (sheet 'Samples'); n = 1.
The next assay addresses Q6ZSR9 (human, UniProt Q6ZSR9). Details: species or system MV4-11 + K-562 + COLO205 + SK-N-BE2 + OVCAR-8. To be noted: read-out: apparent Kd, n = 1.
Another assay concerns CLK1. Details: species or system human, MV4-11 + K-562 + COLO205 + SK-N-BE2 + OVCAR-8. To be noted: read-out: apparent Kd, n = 1.
A further assay relates to CLK4. Details: species or system human, MV4-11 + K-562 + COLO205 + SK-N-BE2 + OVCAR-8. To be noted: read-out: apparent Kd, n = 1.
The subject of the next assay is BMP2K. Details: species or system human, MV4-11 + K-562 + COLO205 + SK-N-BE2 + OVCAR-8. As to conditions: read-out: apparent Kd, n = 1.
Another assay concerns GSK3A. Details: species or system human, MV4-11 + K-562 + COLO205 + SK-N-BE2 + OVCAR-8. To be noted: read-out: apparent Kd, n = 1.
A further assay deals with GSK3B. Details: species or system human, MV4-11 + K-562 + COLO205 + SK-N-BE2 + OVCAR-8. As to conditions: read-out: apparent Kd, n = 1.
The test system of a further assay is MELK. Details: species or system human, MV4-11 + K-562 + COLO205 + SK-N-BE2 + OVCAR-8. As to conditions: read-out: apparent Kd, n = 1.
The test system of a further assay is PKN3. Details: species or system human, MV4-11 + K-562 + COLO205 + SK-N-BE2 + OVCAR-8. To be noted: read-out: apparent Kd; compound concentrations:100 nM and 1000 nM (sheet 'Samples'); n = 1.
The subject of the next assay is CSNK2A1;CSNK2A3. Details: species or system human, MV4-11 + K-562 + COLO205 + SK-N-BE2 + OVCAR-8. As to conditions: read-out: apparent Kd, compound concentrations: 100 nM and 1000 nM (sheet 'Samples'), n = 1.
In a further assay the test system is CSNK2A2. Details: species or system human, MV4-11 + K-562 + COLO205 + SK-N-BE2 + OVCAR-8. To be noted: read-out: apparent Kd, compound concentrations: 100 nM and 1000 nM (sheet 'Samples'), n = 1.
The next assay relates to GAK. Details: species or system human, MV4-11 + K-562 + COLO205 + SK-N-BE2 + OVCAR-8. As to conditions: read-out: apparent Kd; compound concentrations: 100 nM and 1000 nM (sheet 'Samples'), CATDS: 2.5381960568832601E-2; n = 1.
The next assay deals with NUAK1. Details: species or system human, MV4-11 + K-562 + COLO205 + SK-N-BE2 + OVCAR-8. To be noted: read-out: apparent Kd, n = 1.
The next assay has as its system PAK4. Details: species or system human, MV4-11 + K-562 + COLO205 + SK-N-BE2 + OVCAR-8. To be noted: read-out: apparent Kd, n = 1.
Another assay relates to RET. Details: species or system human, MV4-11 + K-562 + COLO205 + SK-N-BE2 + OVCAR-8. As to conditions: read-out: apparent Kd; compound concentrations: 100 nM and 1000 nM (sheet 'Samples'), CATDS: 3.2863733799292097E-2; n = 1.
For the next assay, the system named is FLT4. Details: species or system human, MV4-11 + K-562 + COLO205 + SK-N-BE2 + OVCAR-8. To be noted: read-out: apparent Kd, n = 1.
The subject of the next assay is SIK2. Details: species or system human, MV4-11 + K-562 + COLO205 + SK-N-BE2 + OVCAR-8. As to conditions: read-out: apparent Kd; compound concentrations:100 nM and 1000 nM (sheet 'Samples'); n = 1.
Where [1] appears, read: compound concentrations:100 nM and 1000 nM (sheet 'Samples').

Like-named read-outs stand apart in the source and are kept apart here.

Chain of Q6ZSR9 (Q6ZSR9 whole entry, looked up): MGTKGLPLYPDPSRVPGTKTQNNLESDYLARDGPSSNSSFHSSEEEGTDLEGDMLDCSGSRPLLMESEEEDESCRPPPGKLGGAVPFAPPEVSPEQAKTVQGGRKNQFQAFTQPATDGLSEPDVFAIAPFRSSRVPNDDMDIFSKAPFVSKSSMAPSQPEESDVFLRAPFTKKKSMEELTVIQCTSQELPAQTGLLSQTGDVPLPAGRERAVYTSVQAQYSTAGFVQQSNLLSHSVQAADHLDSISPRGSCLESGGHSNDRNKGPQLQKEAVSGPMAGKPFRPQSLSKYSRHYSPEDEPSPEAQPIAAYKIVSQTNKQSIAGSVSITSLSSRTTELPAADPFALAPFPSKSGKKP

With `Cl.Cl.NC[C@H](CC1CCCCC1)NC(=O)c1ccc(-c2ccnc3[nH]ccc23)s1.NC[C@H](CC1CCCCC1)NC(=O)c1ccc(-c2ccnc3[nH]ccc23)s1` [GSK1581428A], the potency estimated from few doses in the assay with AAK1 (setting [1]) is 54.5 nM; with PKN1, 538 nM; with Q6ZSR9 (setting [1]), 62.7 nM.
On to `CCC(CC)(CC)n1cnc2c(N)ncnc21` [SKF-97620], for which the potency estimated from few doses was 1620 nM in the assay on AAK1 (compound concentrations: 100 nM and 1000 nM (sheet 'Samples'), CATDS: 2.5595683701841399E-2); 1260 nM in the assay with CLK1 (compound concentrations: 100 nM and 1000 nM (sheet 'Samples'), CATDS: 2.7794407506576899E-2); 1100 nM with CLK4 (compound concentrations: 100 nM and 1000 nM (sheet 'Samples'), CATDS: 2.9101207913204901E-2).
Turning to `Cn1cc(C=C2C(=O)Nc3cccnc32)c2ccccc21` [GW441756X], the potency estimated from few doses in the assay with AAK1 (compound concentrations: 100 nM and 1000 nM (sheet 'Samples'), CATDS: 0.22645425815754) was 1250 nM; in the assay on BMP2K (compound concentrations: 100 nM and 1000 nM (sheet 'Samples'), CATDS: 0.330795354292378) it was 609 nM; in the assay with Q6ZSR9 (compound concentrations: 100 nM and 1000 nM (sheet 'Samples'), CATDS: 0.24113419116187701) it was 1090 nM.
For `CCn1c(-c2nonc2N)nc2cncc(Br)c21` [SB-738004], the potency estimated from few doses in the assay on AAK1 (setting [1]) was 517 nM; in the assay with CLK1 (setting [1]), 1420 nM; with CLK4 (setting [1]), 505 nM; in the assay with GSK3A (setting [1]), 445 nM; in the assay on GSK3B (setting [1]) it was 724 nM; in the assay with MELK (setting [1]), 1660 nM. The results for the potency estimated from few doses with PKN1, in the assay on PKN3 and with Q6ZSR9 (setting [1]) were 553 nM, 1320 nM and 369 nM, respectively.
`CN[C@H](C#Cc1c(F)ccc2c1/C(=C/c1[nH]ccc1OC)C(=O)N2)CO.Cl` [RO0283049-001]: the potency estimated from few doses in the assay on AAK1 (compound concentrations: 100 nM and 1000 nM (sheet 'Samples'), CATDS: 2.8240152121160999E-2) is 574 nM; in the assay on BMP2K (compound concentrations: 100 nM and 1000 nM (sheet 'Samples'), CATDS: 7.2716114591836398E-2), 79.8 nM; in the assay with CSNK2A1;CSNK2A3 (CATDS: 2.0504154829503698E-2), 1690 nM; in the assay on CSNK2A2 (CATDS: 2.5963864867474401E-2) it was 730 nM; with GAK it was 781 nM; in the assay with GSK3A (compound concentrations: 100 nM and 1000 nM (sheet 'Samples'), CATDS: 5.21732936396841E-2) it was 145 nM. Also, the potency estimated from few doses with GSK3B (compound concentrations: 100 nM and 1000 nM (sheet 'Samples'), CATDS: 5.3689374792110299E-2) was 137 nM; with MELK (compound concentrations: 100 nM and 1000 nM (sheet 'Samples'), CATDS: 2.5364281194585201E-2), 783 nM; in the assay on NUAK1 (compound concentrations: 100 nM and 1000 nM (sheet 'Samples'), CATDS: 5.6502774837069003E-2) it was 125 nM; in the assay on PAK4 (compound concentrations: 100 nM and 1000 nM (sheet 'Samples'), CATDS: 2.6532527955357901E-2), 685 nM; with Q6ZSR9 (compound concentrations: 100 nM and 1000 nM (sheet 'Samples'), CATDS: 2.6998984012354399E-2), 651 nM; with RET, 389 nM.
On to `CN(C)c1ccc2c(c1)/C(=C/Nc1ccc(S(N)(=O)=O)cc1)C(=O)N2` [GW416469X], for which the potency estimated from few doses in the assay with AAK1 (compound concentrations: 100 nM and 1000 nM (sheet 'Samples'), CATDS: 7.2948540677608101E-2) was 1640 nM; in the assay on BMP2K (compound concentrations: 100 nM and 1000 nM (sheet 'Samples'), CATDS: 7.3539976386738704E-2), 1600 nM; in the assay with CSNK2A2 (CATDS: 7.0643002799247095E-2), 1820 nM; with FLT4 (compound concentrations: 100 nM and 1000 nM (sheet 'Samples'), CATDS: 7.3701429425290094E-2), 1590 nM; in the assay on NUAK1 (compound concentrations: 100 nM and 1000 nM (sheet 'Samples'), CATDS: 0.318304060181621), 86.6 nM.
Consider `Cc1cc(NC(=O)c2cccc(NC(=O)/C=C/CN(C)C)c2)ccc1Nc1nccc(-c2cccnc2)n1` [JNK-IN-7], for which the potency estimated from few doses in the assay on AAK1 (setting [1]) is 1000 nM; with BMP2K (setting [1]), 1330 nM; with CLK4 (setting [1]), 1630 nM; with MELK (setting [1]), 2110 nM; in the assay on NUAK1 (setting [1]) it was 688 nM; with Q6ZSR9 (setting [1]), 883 nM.
For the molecule `O=C1N=C(NCCc2cccs2)S/C1=C\c1ccc2ncccc2c1` [RO4508348-000], the potency estimated from few doses in the assay on AAK1 (compound concentrations: 100 nM and 1000 nM (sheet 'Samples'), CATDS: 0.107531235495484) is 1290 nM; in the assay on CLK1 (compound concentrations: 100 nM and 1000 nM (sheet 'Samples'), CATDS: 0.103004978566102) it was 1450 nM; with CSNK2A1;CSNK2A3 (CATDS: 0.103993193967583), 1410 nM; in the assay with CSNK2A2 (CATDS: 0.109129966582831), 1250 nM; with Q6ZSR9 (compound concentrations: 100 nM and 1000 nM (sheet 'Samples'), CATDS: 0.123024935972758), 947 nM.
With `CN(C)C(=O)/C(C#N)=C/c1ccc(-c2nc3cnc4[nH]ccc4c3n2C2CCCCC2)o1` [FM-381], the potency estimated from few doses was 1820 nM in the assay on AAK1 (setting [1]), 1050 nM with BMP2K (setting [1]), 566 nM in the assay on NUAK1 (setting [1]) and 1760 nM with Q6ZSR9 (setting [1]).
Turning to `O=C(Nc1n[nH]c2nc(-c3ccccc3O)ccc12)C1CC1` [SB-711880], the potency estimated from few doses in the assay on AAK1 (setting [1]) was 713 nM; with CLK4 (setting [1]), 1230 nM; in the assay on FLT4 (setting [1]), 1790 nM; in the assay with MELK (setting [1]), 2380 nM; in the assay with NUAK1 (setting [1]), 1850 nM; in the assay with PAK4 (setting [1]), 357 nM. In addition, the potency estimated from few doses with Q6ZSR9 (setting [1]) is 537 nM; in the assay on SIK2, 547 nM.
Regarding `Nc1nc(-c2ccc3c(N)n[nH]c3c2)cc(N2CCCCC2)n1` [GSK2228768A], in the assay on AAK1 (setting [1]), the potency estimated from few doses is 749 nM.

The values above are taken from PMC11062922 (Nature Chemical Biology, 2023).
